Consider 8 compounds from PubChem BioAssay (Tox21).

The nature of experiment [1]: qHTS assay to identify small molecule antagonists of the sonic hedgehog signaling (Shh) pathway (AID 1259369; calls by dose curve; note: nearly all actives have a fitted effect of over 45% in size; note: potency is the fitted concentration of half-maximal effect). The essentials:
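NIH/3T3-derived Gli1-Luc reporter cells plated 4 h, dosed with compound, then stimulated with conditioned medium for 24 h at 37 C. Firefly luciferase luminescence read after 30 min with detection reagent at room temperature.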
(Quantitative high-throughput screening tests each substance at several concentrations.)

For experiment [2], the target named is Estrogen receptor beta (Homo sapiens) (UniProt Q92731). Briefly: qHTS assay to identify small molecule agonists of the estrogen receptor beta (ER-beta) signaling pathway (AID 1259377; active = well fitted activation curve with a large enough effect in the signal ratio in the repeat runs, not every such curve was filed as active; the % refers to the signal ratio). A digest of the protocol: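 In HEK293T cells bearing a UAS-beta-lactamase reporter under ER-beta control, DMSO-delivered compounds were incubated for 16 hr at 37C. Activity was detected as fluorescence 2 hours after LiveBLAzer B/G FRET substrate addition.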

Experiment [3] has the same target. The experiment can be described thus: qHTS assay to identify small molecule antagonists of the estrogen receptor beta (ER-beta) signaling pathway (AID 1259378; active = well fitted inhibition curve with a large enough effect in the signal ratio in the repeat runs, not every such curve was filed as active; the % refers to the signal ratio). The essentials:
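ER-beta-UAS-bla HEK293T (GripTite) cells in 2% charcoal-stripped FBS medium were preincubated 6 hr at 37C, dosed with compound, then stimulated with 1 nM E2 (final) for 16 hr; beta-lactamase reporter read by B/G FRET fluorescence after 2 hr substrate loading.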

A short description of experiment [4]: qHTS assay to identify small molecule agonists of the androgen receptor (AR) signaling pathway in the presence of an antagonist - cell viability counter screen (AID 1259379).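 Note: MDA-kb2 human breast cancer cells carrying an MMTV luciferase reporter; series mostly up to about 92 µM; nearly all actives have a fitted effect of over 25% in size.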 A digest of the protocol: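 MDA-kb2 cells (MMTV-luciferase, AR/GR), 3,000/well, 5 h attachment, then 3.0 µM nilutamide (final) and compounds at 15 concentrations. Viability by CellTiter-Fluor fluorescence after 16 h at 37 °C, 0% CO2, in the reporter wells.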

Experiment [5] can be described thus: qHTS assay to identify small molecule agonists of the estrogen receptor beta (ER-beta) signaling pathway - cell viability counter screen (AID 1259380). Note: nearly all actives have a fitted effect of over 30% in size. Note: potency is the fitted concentration of half-maximal effect. The essentials: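 ER-beta-UAS-bla HEK293T cells in medium with 2% charcoal-stripped FBS, pre-incubated 6 hr, then treated 16 hr at 37C. Cytotoxicity read in the same wells by CellTiter-Glo luminescence after 30 min at room temperature.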

Experiment [6] is described as follows: qHTS assay to identify small molecule antagonists of the estrogen receptor beta (ER-beta) signaling pathway - cell viability counter screen (AID 1259382). Note: series mostly up to about 92 µM; nearly all actives have a fitted effect of over 55% in size. The essentials: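 ER-beta-UAS-bla HEK293T cells in 2% charcoal-stripped FBS medium, treated with compound plus 1 nM 17-beta-estradiol for 16 h at 37C. Viability read by CellTiter-Glo luminescence after 30 min at room temperature in the same wells.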

Experiment [7] has as its target Estrogen receptor (Homo sapiens) (UniProt P03372). Briefly: qHTS assay to identify small molecule agonists of the estrogen receptor alpha (ER-alpha) signaling pathway in the presence of an antagonist (AID 1259383; calls by dose curve; note: top concentration of the series differs between compounds; nearly all actives have a fitted effect of over 15% in size). The essentials:
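VM7Luc4E2 cells express endogenous full-length ER-alpha with an ERE-luciferase reporter and were hormone-deprived for 5 days. Compounds at 15 concentrations were added with 10.0nM ICI-182,780 for 22hr at 37C. Luminescence was read with ONE-Glo.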

A short description of experiment [8]: qHTS assay to identify small molecule agonists of the estrogen receptor alpha (ER-alpha) signaling pathway in the presence of an antagonist - cell viability counter screen (AID 1259386).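 Note: series mostly up to about 92 µM; cells exposed to compounds for 22 h at 37 °C before the viability read; nearly all actives have a fitted effect of over 30% in size.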 A digest of the protocol:
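Cell viability in VM7Luc4E2 cells (endogenous full-length ER-alpha) measured by CellTiter-Fluor fluorescence in the same wells as the luciferase screen. Cells pre-cultured 5 days in charcoal-stripped serum, then treated 22 h with compounds at 15 concentrations plus 10.0nM ICI-182,780.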

In experiment [9] the target is Progesterone receptor (Homo sapiens) (UniProt P06401). Briefly: qHTS assay to identify small molecule agonists of the progesterone receptor (PR) signaling pathway (AID 1346784; calls by dose curve; note: nearly all actives have a fitted effect of over 30% in size). A digest of the protocol: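 Using charcoal-stripped serum (2%) to limit endogenous steroids, PR-UAS-bla HEK 293T cells received compounds for 16 hr at 37C after 6 hr plating; beta-lactamase FRET fluorescence was recorded following 2 hr substrate loading at room temperature.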

The target is the same in experiment [10]. Briefly: qHTS assay to identify small molecule antagonists of the progesterone receptor (PR) signaling pathway (AID 1346795; active = well fitted inhibition curve with a large enough effect in the signal ratio in the repeat runs, not every such curve was filed as active; the % refers to the signal ratio). A digest of the protocol: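 Inhibition of R5020-induced (1 nM final) beta-lactamase reporter signal in PR-UAS-bla HEK293T cells was scored by FRET fluorescence after overnight (16 hr) compound treatment.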
A short description of experiment [11]: qHTS assay to identify small molecule antagonists of the progesterone receptor (PR) signaling pathway - cell viability counter screen (AID 1346798). Note: series mostly up to about 92 µM; nearly all actives have a fitted effect of over 50% in size. The essentials: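 ATP content as viability readout: CellTiter-Glo luminescence, 30 min room temperature, in PR-UAS-bla HEK293T cells after 16 hr compound/R5020 treatment at 37C and 5% CO2.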
A short description of experiment [12]: qHTS assay to identify small molecule agonists of the progesterone receptor (PR) signaling pathway - cell viability counter screen (AID 1346799; calls by dose curve; note: nearly all actives have a fitted effect of over 45% in size). A digest of the protocol:
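Cytotoxicity in PR-bla HEK293T cells: 16 h compound, 37C; CellTiter-Glo added post-FRET read; luminescence after 30 min RT.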

Experiment [13] in a line: qHTS assay to identify small molecule antagonists of the TGF-beta/Smad signaling pathway - cell viability counter screen (AID 1346824). Note: nearly all actives have a fitted effect of over 50% in size. The essentials:
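SBE-bla HEK 293T cells were plated overnight at 37 C, then given compounds in DMSO plus TGF-beta1 (added as 0.25 ng/mL solution) for 5 hr. After the bla read, CellTiter-Glo was added to the same wells and luminescence read after 30 min at room temperature.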

A short description of experiment [14]: qHTS assay to identify small molecule agonists of the TGF-beta/Smad signaling pathway - cell viability counter screen (AID 1346829). Note: top concentration of the series differs between compounds; nearly all actives have a fitted effect of over 45% in size. The essentials:
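Compound-treated SBE-bla HEK 293T cells (5 hr, 37 C) were assessed for viability with CellTiter-Glo in parallel with the reporter read.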

Experiment [15] in a line: qHTS assay to identify small molecule agonists of the TGF-beta/Smad signaling pathway (AID 1346859; active = well fitted activation curve with a large enough effect in the signal ratio in the repeat runs, not every such curve was filed as active; the % refers to the signal ratio; note: potency is the fitted concentration of half-maximal effect; for activation: series mostly up to about 77 µM). A digest of the protocol:
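Stable Smad binding element-beta-lactamase HEK 293T cells; 5 hr compound exposure at 37 C under 5% CO2; 2 hr room-temperature substrate step; fluorescence excited at 405 nm, collected at 460 nm and 530 nm.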

Experiment [16] concerns the target Thyrotropin-releasing hormone receptor (Homo sapiens) (UniProt P34981). Briefly: qHTS assay to identify small molecule antagonists of the thyrotropin-releasing hormone receptor (TRHR) signaling pathway (AID 1346877; active = well fitted inhibition curve with a large enough effect in the repeat runs, not every such curve was filed as active; note: series mostly up to about 51 µM). A digest of the protocol: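 TRHR-expressing HEK293 cells loaded with calcium dye for 2 h at 37 C; compounds pre-incubated 5 min at room temperature before TRH challenge at 1 nM final. Intracellular calcium fluorescence read kinetically for 3 min; 15 concentrations in triplicate.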

Experiment [17] shares this target. Briefly: qHTS assay to identify small molecule agonists of the thyrotropin-releasing hormone receptor (TRHR) signaling pathway (AID 1346891; calls by dose curve; note: series mostly up to about 58 µM). A digest of the protocol: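 In 1536-format, 1500 TRHR-Hek293 cells per well grew 18 h, took up calcium dye for 2 h at 37 °C, received compound, and were read kinetically; 15-point titrations, triplicates.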
Experiment [18] is described as follows: qHTS assay to identify small molecule agonists or antagonists of the thyroid stimulating hormone receptor (TSHR) signaling pathway - wild type cell line counter screen (AID 1259384; calls by dose curve). A digest of the protocol:
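Wild-type HEK293 cells were plated 18 h at 37 C/5% CO2, pin-dosed with compound plus Ro20-1724 medium, held 30 min at room temperature, then given cAMP-d2 and anti-cAMP-cryptate; fluorescence was read after 1 h. Fifteen concentrations, triplicate.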

The target of experiment [19] is Thyrotropin receptor (Homo sapiens) (UniProt P16473). The experiment can be described thus: qHTS assay to identify small molecule antagonists of the thyroid stimulating hormone receptor (TSHR) signaling pathway (AID 1259385; calls by dose curve; note: nearly all actives have a fitted effect of over 20% in size). The essentials: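 TSHR-HEK293 cells were plated and held 18 h at 37C/5% CO2, then given compound plus Ro20-1724 and stimulated with TSH at 1.5 ng/mL final. After 30 min at room temperature, cAMP was detected with cAMP-d2/anti-cAMP-cryptate (1 h) by fluorescence.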

Experiment [20] has as its target Androgen receptor (Homo sapiens) (UniProt P10275). Briefly: qHTS assay to identify small molecule agonists of the androgen receptor (AR) signaling pathway in the presence of an antagonist (AID 1259381; calls by dose curve; note: nearly all actives have a fitted effect of over 15% in size). A digest of the protocol:
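MDA-kb2 cells carrying MMTV-luciferase (AR/GR responsive), 3,000 cells/well, co-treated with 3.0 uM nilutamide final. Compounds at 15 concentrations, 16 hr at 37C without CO2. Luciferase luminescence read after 30 min with ONE-Glo.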

Several values for one entry are separate records, joined by “and”; a condition that tells them apart may be missing. Equal values may be shown once. Inconclusive results are not listed. More than one record can exist for a structure, and the calls need not agree. Activity calls are given as the source filed them. Unless noted, calls come from the whole dose curve; as a rule, active = well fitted curve in the direction sought with a large enough effect in the repeat runs; inconclusive = weak or mixed curves; inactive = no such curve, though single readings can be large; an effect the other way counts as inactive or inconclusive.

Sequence of Estrogen receptor (Homo sapiens) (P03372 whole entry, looked up): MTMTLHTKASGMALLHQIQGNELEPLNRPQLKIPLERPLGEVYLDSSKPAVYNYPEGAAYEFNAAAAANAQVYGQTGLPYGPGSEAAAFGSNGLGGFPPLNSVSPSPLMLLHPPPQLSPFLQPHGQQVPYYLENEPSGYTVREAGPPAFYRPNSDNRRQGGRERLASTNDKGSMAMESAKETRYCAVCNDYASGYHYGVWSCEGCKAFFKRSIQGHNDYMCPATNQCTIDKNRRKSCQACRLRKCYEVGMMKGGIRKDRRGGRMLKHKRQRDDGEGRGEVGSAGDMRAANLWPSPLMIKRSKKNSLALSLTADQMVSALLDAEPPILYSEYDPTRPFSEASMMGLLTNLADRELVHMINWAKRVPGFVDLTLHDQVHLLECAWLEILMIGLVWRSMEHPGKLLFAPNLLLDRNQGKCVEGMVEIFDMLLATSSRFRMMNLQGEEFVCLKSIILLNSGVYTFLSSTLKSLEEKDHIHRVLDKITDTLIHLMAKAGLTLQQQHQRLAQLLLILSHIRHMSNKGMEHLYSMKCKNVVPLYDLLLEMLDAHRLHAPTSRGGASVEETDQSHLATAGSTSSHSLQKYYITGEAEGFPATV
Sequence of Thyrotropin-releasing hormone receptor (Homo sapiens) (P34981 whole entry, looked up): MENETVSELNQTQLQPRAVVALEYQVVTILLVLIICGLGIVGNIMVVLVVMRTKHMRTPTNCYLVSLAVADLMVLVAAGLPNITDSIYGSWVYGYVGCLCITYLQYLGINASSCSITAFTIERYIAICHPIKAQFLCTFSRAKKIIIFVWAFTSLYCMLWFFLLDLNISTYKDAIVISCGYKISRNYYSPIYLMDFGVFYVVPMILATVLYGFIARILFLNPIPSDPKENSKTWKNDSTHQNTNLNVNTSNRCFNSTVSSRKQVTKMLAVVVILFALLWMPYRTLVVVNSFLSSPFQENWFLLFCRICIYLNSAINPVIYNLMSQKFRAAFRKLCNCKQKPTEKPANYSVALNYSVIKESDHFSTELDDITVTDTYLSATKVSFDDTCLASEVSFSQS
Sequence of Androgen receptor (Homo sapiens) (P10275 whole entry, looked up): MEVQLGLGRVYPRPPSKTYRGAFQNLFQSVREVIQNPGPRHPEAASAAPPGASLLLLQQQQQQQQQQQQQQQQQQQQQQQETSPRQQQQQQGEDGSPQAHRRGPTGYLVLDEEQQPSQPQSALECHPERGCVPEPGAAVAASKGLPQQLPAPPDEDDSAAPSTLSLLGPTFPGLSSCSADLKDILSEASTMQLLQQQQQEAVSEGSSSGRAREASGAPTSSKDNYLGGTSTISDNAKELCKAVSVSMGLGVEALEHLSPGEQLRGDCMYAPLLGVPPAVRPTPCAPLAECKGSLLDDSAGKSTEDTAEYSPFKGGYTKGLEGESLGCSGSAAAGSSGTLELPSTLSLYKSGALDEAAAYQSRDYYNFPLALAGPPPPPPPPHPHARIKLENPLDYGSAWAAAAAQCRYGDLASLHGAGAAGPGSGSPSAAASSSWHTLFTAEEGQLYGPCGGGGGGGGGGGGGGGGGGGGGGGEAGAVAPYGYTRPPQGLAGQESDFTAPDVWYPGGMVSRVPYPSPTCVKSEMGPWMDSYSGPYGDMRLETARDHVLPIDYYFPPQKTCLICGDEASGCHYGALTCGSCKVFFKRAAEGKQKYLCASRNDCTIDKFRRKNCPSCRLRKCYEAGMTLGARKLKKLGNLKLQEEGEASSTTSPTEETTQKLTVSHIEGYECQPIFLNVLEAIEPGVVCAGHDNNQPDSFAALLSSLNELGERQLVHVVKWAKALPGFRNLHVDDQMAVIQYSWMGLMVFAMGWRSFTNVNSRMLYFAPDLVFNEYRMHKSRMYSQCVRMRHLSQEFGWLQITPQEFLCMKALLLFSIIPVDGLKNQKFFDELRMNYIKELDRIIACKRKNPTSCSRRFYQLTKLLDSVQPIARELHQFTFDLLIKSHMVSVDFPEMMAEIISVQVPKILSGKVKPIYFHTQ
Sequence of Thyrotropin receptor (Homo sapiens) (P16473 whole entry, looked up): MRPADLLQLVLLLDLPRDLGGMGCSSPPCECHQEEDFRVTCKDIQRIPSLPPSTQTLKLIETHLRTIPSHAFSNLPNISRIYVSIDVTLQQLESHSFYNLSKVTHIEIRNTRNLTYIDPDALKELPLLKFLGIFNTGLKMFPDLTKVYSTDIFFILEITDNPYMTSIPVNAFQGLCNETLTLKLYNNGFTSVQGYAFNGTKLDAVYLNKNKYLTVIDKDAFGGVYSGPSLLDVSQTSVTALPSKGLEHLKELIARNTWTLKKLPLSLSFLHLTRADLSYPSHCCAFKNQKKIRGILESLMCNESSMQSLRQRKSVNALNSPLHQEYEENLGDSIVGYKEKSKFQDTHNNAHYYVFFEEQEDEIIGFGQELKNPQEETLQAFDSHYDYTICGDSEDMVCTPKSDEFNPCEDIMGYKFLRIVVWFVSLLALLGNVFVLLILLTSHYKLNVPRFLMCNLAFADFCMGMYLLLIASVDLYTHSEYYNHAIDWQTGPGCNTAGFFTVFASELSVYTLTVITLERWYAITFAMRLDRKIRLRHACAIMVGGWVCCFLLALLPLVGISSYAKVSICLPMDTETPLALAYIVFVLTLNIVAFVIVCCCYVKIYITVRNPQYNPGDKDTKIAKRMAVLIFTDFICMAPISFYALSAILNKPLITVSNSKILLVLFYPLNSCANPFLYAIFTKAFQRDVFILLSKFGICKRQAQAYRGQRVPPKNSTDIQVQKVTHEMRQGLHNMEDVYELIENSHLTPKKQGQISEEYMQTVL
Sequence of Progesterone receptor (Homo sapiens) (P06401 whole entry, looked up): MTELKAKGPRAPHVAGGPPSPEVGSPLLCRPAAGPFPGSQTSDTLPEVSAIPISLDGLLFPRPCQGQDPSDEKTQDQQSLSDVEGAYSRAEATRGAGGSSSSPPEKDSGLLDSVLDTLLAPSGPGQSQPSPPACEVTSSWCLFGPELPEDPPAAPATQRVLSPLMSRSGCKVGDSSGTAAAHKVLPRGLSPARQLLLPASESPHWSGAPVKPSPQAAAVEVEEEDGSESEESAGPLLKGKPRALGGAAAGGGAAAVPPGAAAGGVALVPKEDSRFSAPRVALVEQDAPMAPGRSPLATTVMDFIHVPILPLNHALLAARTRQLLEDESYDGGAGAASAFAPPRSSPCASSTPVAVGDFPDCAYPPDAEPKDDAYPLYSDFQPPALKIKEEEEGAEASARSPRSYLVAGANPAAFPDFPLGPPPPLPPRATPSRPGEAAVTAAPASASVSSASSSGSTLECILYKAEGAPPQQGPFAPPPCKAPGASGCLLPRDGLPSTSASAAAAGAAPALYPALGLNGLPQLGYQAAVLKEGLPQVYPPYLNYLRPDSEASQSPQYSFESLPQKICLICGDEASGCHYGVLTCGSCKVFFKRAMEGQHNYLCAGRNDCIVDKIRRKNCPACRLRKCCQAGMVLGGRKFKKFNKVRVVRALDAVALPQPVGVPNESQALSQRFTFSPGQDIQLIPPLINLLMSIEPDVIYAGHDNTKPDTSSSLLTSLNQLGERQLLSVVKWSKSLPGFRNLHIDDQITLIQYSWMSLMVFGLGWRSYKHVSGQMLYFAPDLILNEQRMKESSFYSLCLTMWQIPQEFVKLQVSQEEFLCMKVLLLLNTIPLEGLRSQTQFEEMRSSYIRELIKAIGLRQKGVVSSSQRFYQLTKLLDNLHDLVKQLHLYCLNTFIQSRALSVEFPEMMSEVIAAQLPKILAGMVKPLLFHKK
Sequence of Estrogen receptor beta (Homo sapiens) (Q92731 whole entry, looked up): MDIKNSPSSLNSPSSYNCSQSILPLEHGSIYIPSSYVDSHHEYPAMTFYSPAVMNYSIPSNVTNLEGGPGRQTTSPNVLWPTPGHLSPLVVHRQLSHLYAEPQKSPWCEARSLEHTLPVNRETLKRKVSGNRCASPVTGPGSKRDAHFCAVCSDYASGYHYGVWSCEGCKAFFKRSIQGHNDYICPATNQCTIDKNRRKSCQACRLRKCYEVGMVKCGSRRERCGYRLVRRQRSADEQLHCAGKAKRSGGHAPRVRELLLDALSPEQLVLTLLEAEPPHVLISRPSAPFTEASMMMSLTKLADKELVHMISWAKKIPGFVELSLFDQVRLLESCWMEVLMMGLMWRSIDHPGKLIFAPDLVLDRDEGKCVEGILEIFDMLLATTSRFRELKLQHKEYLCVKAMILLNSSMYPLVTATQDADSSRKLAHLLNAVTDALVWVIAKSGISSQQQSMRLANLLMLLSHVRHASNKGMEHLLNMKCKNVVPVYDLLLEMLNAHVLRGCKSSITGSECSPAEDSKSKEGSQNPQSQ

On to `CN1CCCC1=O`, for which the Potency result in [1], in [2], in [3], in experiment [4], in experiment [5] and in experiment [6] was “inactive” in each case. Moreover, the Potency result in experiment [7], in [8], in experiment [9], in experiment [10], in experiment [11] and in experiment [12] was “inactive” each time. The Potency entry in [13], in experiment [14], in experiment [15] and in [16] was “inactive” each time. The outcome in [17] was inactive.

`Cc1cccc(C)c1[N+](=O)[O-]`: in experiment [1], the Potency entry is “inactive and 24.3 µM (active)”. Also, the Potency result in experiment [2], in experiment [3], in [4], in experiment [5], in experiment [6] and in [18] was “inactive” each time. Besides, the Potency result in [19], in experiment [8], in experiment [9], in [10], in [11] and in [12] was “inactive” in each case. Also, the Potency entry in experiment [13], in [14], in [15] and in experiment [16] was “inactive” in each case. The call in [17] was inactive.

As to `CC(COCC(C)OC(=O)c1ccccc1)OC(=O)c1ccccc1` (stereo unspecified), the Potency result in experiment [1], in experiment [2], in experiment [3], in experiment [4], in experiment [5] and in [6] was “inactive” throughout. The Potency entry in experiment [18], in experiment [19], in experiment [8], in experiment [9], in experiment [11] and in experiment [12] was “inactive” each time. Further, the Potency entry in experiment [13], in experiment [14], in experiment [15] and in experiment [16] was “inactive” each time. The call in [17] was inactive.

As to `COC(=O)OC`, the Potency entry in experiment [1], in [2], in experiment [3], in [4], in experiment [5] and in experiment [6] was “inactive” throughout. The Potency entry in [19], in experiment [8], in experiment [9], in experiment [10], in [11] and in experiment [12] was “inactive” in each case. The Potency entry in [13], in [14], in experiment [15] and in [16] was “inactive” throughout. Besides, the compound was classed as inactive in [17].

In the case of `NCCNCCNCCN`, the Potency entry in experiment [1], in [3], in experiment [4], in experiment [5], in experiment [6] and in experiment [19] was “inactive” throughout. Further, the Potency result in experiment [8], in experiment [9], in experiment [10], in experiment [11], in [12] and in experiment [13] was “inactive” throughout. Moreover, the Potency result in [14], in [15] and in experiment [16] was “inactive” in each case. For the same compound, the call in experiment [17] was inactive.

Consider `COc1ccc(N)c(OC)c1`, for which the Potency was 9.31 µM (active) in [1]; “inactive and 54.5 µM (active)” in [5]. In addition, the Potency entry in [4], in experiment [6], in experiment [7], in experiment [18], in experiment [19] and in experiment [8] was “inactive” in each case. Moreover, the Potency result in [9], in experiment [10], in experiment [11], in [12], in experiment [13] and in [14] was “inactive” in each case. Further, the Potency entry in experiment [15] was “inactive”.

With `Nc1nc(N)c2nc(-c3ccccc3)c(N)nc2n1`, the Potency in [1] is 24.6 µM (active) and 30.6 µM (active); in experiment [5], 69.4 µM (active) and inactive; in experiment [15], 22.1 µM (active) and 19 µM (active). The Potency entry in [4], in [6], in experiment [7], in [18], in [19] and in experiment [8] was “inactive” throughout. The Potency entry in [11], in experiment [12], in [13], in experiment [14] and in [16] was “inactive” throughout. The result in experiment [20] and in experiment [17] was inactive.

On to `CCCCC(CC)COC(=O)c1ccc(C(=O)OCC(CC)CCCC)cc1` (stereo unspecified), for which the Potency result in experiment [1], in experiment [4], in experiment [5], in experiment [6], in experiment [8] and in experiment [9] was “inactive” throughout. In addition, the Potency result in experiment [10], in experiment [11], in [12], in experiment [13], in experiment [14] and in experiment [15] was “inactive” in each case. Further, the Potency entry in [16] is “inactive”. Further, the outcome in experiment [20] and in experiment [17] was inactive.
